The values below come from PubChem BioAssay (EPA / NIEHS).

Holding throughout (details): mRNA level, 48 h; actives raise or lower the signal
Read-out in test [1]: Paternally Expressed 10 (PEG10), PEG10 (gene 23089)
Description: LTEA_HepaRG_PEG10: Life Technologies and Expression Analysis (LTEA) Assay for Paternally Expressed 10 (PEG10) using HepaRG (AID 2283520). The method in brief:
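After 48 h exposure of differentiated HepaRG cells (0.5% DMSO vehicle, eight concentrations up to 100 uM, duplicates), PEG10 mRNA was measured by TaqMan qRT-PCR. Values were normalised to endogenous control genes and analysed bidirectionally against vehicle.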

Read-out in test [2]: Protein phosphatase 2A (PPP2R4), PTPA (gene 5524)
Description: LTEA_HepaRG_PPP2R4: Life Technologies and Expression Analysis (LTEA) Assay for Protein phosphatase 2A (PPP2R4) using HepaRG (AID 2283522). The method in brief: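 Using HepaRG cultures maintained in 0.5% DMSO, chemicals are tested 48 h at up to 100 uM in duplicate. Induction or suppression of PPP2R4 mRNA, measured by qRT-PCR, is fitted bidirectionally against the vehicle baseline.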

Read-out in test [3]: Phosphatase and tensin (PTEN), PTEN (gene 5728)
Briefly: LTEA_HepaRG_PTEN: Life Technologies and Expression Analysis (LTEA) Assay for Phosphatase and tensin (PTEN) using HepaRG (AID 2283523). The method in brief:
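Read-out: TaqMan qRT-PCR of PTEN transcript, normalized to three housekeeping genes, fitted in both directions against 0.5% DMSO. Differentiated human HepaRG cultures received chemicals for 48 h, eight-point half-log series topping at 100 uM.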

Read-out in test [4]: solute carrier (SLC22A1), SLC22A1 (gene 6580)
Description: LTEA_HepaRG_SLC22A1: Life Technologies and Expression Analysis (LTEA) Assay for solute carrier (SLC22A1) using HepaRG (AID 2283524). An outline of the steps: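 Transcript level of SLC22A1 quantified by qRT-PCR (normalized to three housekeeping genes) after 48 h chemical exposure of HepaRG cells, eight concentrations up to 100 µM, half-log steps, 0.5% DMSO vehicle. Gain or loss relative to DMSO fitted bidirectionally.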

Read-out in test [5]: Nuclear factor erythroid 2-related factor 2 (Homo sapiens) (UniProt Q16236)
Description: LTEA_HepaRG_NFE2L2: Life Technologies and Expression Analysis (LTEA) Assay for Nuclear factor erythroid 2-related factor 2 (NFE2L2) Transcription Factor using HepaRG (AID 2283527). An outline of the steps: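 NFE2L2 transcript level was read by qRT-PCR (housekeeping ACTB/GAPDH/POLR2A normalisation) after 48 h chemical treatment of HepaRG in serum-free induction medium. Duplicate 8-point half-log curves, top 100 uM, 0.5% DMSO vehicle; up- or down-regulation fitted against vehicle.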

Read-out in test [6]: succinate dehydrogenase complex iron sulfur subunit B (SDHB), SDHB (gene 6390)
Briefly: LTEA_HepaRG_SDHB: Life Technologies and Expression Analysis (LTEA) Assay for succinate dehydrogenase complex iron sulfur subunit B (SDHB) using HepaRG (AID 2283528). An outline of the steps:
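SDHB transcript level read by TaqMan qRT-PCR, housekeeping-normalised (ACTB, GAPDH, POLR2A), after 48 h chemical treatment of plated HepaRG cells; eight concentrations top 100 uM, half-log steps, 0.5% DMSO, duplicates; fitted both directions against DMSO.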

Read-out in test [7]: Signal transducer and activator of transcription 3 (Homo sapiens) (UniProt P40763)
Description: LTEA_HepaRG_STAT3: Life Technologies and Expression Analysis (LTEA) Assay for Signal transducer and activator of transcription (STAT3) using HepaRG (AID 2283529). An outline of the steps:
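STAT3 transcript quantified by qRT-PCR against three housekeeping genes (ACTB, GAPDH, POLR2A), fitted both directions relative to DMSO. HepaRG cultures exposed 48 h to eight half-log concentrations, top 100 uM, 0.5% DMSO, serum-free induction medium.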

Read-out in test [8]: solute carrier (SLCO1B1), SLCO1B1 (gene 10599)
Briefly: LTEA_HepaRG_SLCO1B1: Life Technologies and Expression Analysis (LTEA) Assay for solute carrier (SLCO1B1) using HepaRG (AID 2283530). An outline of the steps:
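SLCO1B1 transcript read by qRT-PCR (Fluidigm arrays), normalized to three housekeeping genes, after 48 h chemical exposure of HepaRG cells; bidirectional concentration-response fitting versus 0.5% DMSO baseline. Eight-point half-log series, maximum 100 uM.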

Read-out in test [9]: sulfotransferase 2A1 (SULT2A1), SULT2A1 (gene 6822)
Description: LTEA_HepaRG_SULT2A1: Life Technologies and Expression Analysis (LTEA) Assay for sulfotransferase 2A1 (SULT2A1) using HepaRG (AID 2283531). An outline of the steps:
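HepaRG, 48 h chemical exposure, 8-pt half-log curve from 100 uM in 0.5% DMSO, duplicates. Readout: TaqMan qRT-PCR of SULT2A1 mRNA, housekeeping-normalized. Bidirectional fit vs DMSO baseline.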

Read-out in test [10]: Transforming Growth Factor (TGFA), TGFA (gene 7039)
Description: LTEA_HepaRG_TGFA: Life Technologies and Expression Analysis (LTEA) Assay for Transforming Growth Factor (TGFA) using HepaRG (AID 2283532). An outline of the steps: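 TGFA transcript quantified by qRT-PCR (Fluidigm arrays) against three housekeeping genes, after 48 hours chemical treatment of HepaRG cells. Top concentration 100 uM with half-log dilutions, 8 points, duplicates, 0.5% DMSO.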

Read-out in test [11]: Transforming Growth Factor (TGFB1), TGFB1 (gene 7040)
Description: LTEA_HepaRG_TGFB1: Life Technologies and Expression Analysis (LTEA) Assay for Transforming Growth Factor (TGFB1) Transporter using HepaRG (AID 2283533). The method in brief:
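qRT-PCR readout of TGFB1 transcript in HepaRG lysates, normalized to three housekeeping genes; gain or loss of signal fitted relative to 0.5% DMSO vehicle. Exposure: 48 h, 8-point curve from 100 uM, duplicate wells.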

Read-out in test [12]: TIMP1, TIMP1 (gene 7076)
Briefly: LTEA_HepaRG_TIMP1: Life Technologies and Expression Analysis (LTEA) Assay for TIMP1 using HepaRG (AID 2283534).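 Further: TaqMan qRT-PCR signal normalized to ACTB GAPDH and POLR2A housekeeping genes.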 An outline of the steps:
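HepaRG, 48 h exposure, 8-pt half-log series from 100 uM in 0.5% DMSO, duplicates; TIMP1 transcript by Fluidigm qRT-PCR, housekeeping-normalized; bidirectional curve fit vs DMSO baseline.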

Read-out in test [13]: Tumor necrosis factor receptor 1 (TNFRSF1A), TNFRSF1A (gene 7132)
Briefly: LTEA_HepaRG_TNFRSF1A: Life Technologies and Expression Analysis (LTEA) Assay for Tumor necrosis factor receptor 1 (TNFRSF1A) using HepaRG (AID 2283535). An outline of the steps:
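HepaRG, 48 h plating then 48 h chemical exposure, serum-free induction media; 8-pt CRC from 100 uM, half-log, 0.5% DMSO vehicle, duplicates. Readout: TaqMan qRT-PCR (Fluidigm), housekeeping-gene normalized; bidirectional fit vs DMSO.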

Read-out in test [14]: Thyroid Hormone Responsive (THRSP), THRSP (gene 7069)
Briefly: LTEA_HepaRG_THRSP: Life Technologies and Expression Analysis (LTEA) Assay for Thyroid Hormone Responsive (THRSP) using HepaRG (AID 2283536). The method in brief:
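THRSP transcript quantified by Fluidigm qRT-PCR against three housekeeping genes after 48 h chemical exposure of HepaRG cells in serum-free induction medium; eight-point half-log series, top 100 uM, 0.5% DMSO vehicle, duplicate wells.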

Read-out in test [15]: Cellular tumor antigen p53 (Homo sapiens) (UniProt P04637)
Description: LTEA_HepaRG_TP53: Life Technologies and Expression Analysis (LTEA) Assay for Tumor Protein P53 (TP53) using HepaRG (AID 2283537). The method in brief: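 TP53 transcript measured by qRT-PCR, normalized to three housekeeping genes, after 48 h treatment of human HepaRG cultures with chemicals from 100 uM downward in half-log steps (0.5% DMSO vehicle, serum-free induction medium). Up- or down-regulation fitted against DMSO.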

Read-out in test [16]: UDP glucuronosyltransferase (UGT1A1), UGT1A1 (gene 54658)
Briefly: LTEA_HepaRG_UGT1A1: Life Technologies and Expression Analysis (LTEA) Assay for UDP glucuronosyltransferase (UGT1A1) using HepaRG (AID 2283538). The method in brief: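 mRNA induction or loss of UGT1A1, by TaqMan qRT-PCR, in duplicate HepaRG wells after 48 h exposure to half-log dilutions topping at 100 uM; DMSO (0.5%) served as baseline.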

Read-out in test [17]: UDP glucuronosyltransferase (UGT1A6), UGT1A6 (gene 54578)
Description: LTEA_HepaRG_UGT1A6: Life Technologies and Expression Analysis (LTEA) Assay for UDP glucuronosyltransferase (UGT1A6) using HepaRG (AID 2283539). An outline of the steps: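 qRT-PCR readout of UGT1A6 mRNA (normalized to ACTB/GAPDH/POLR2A) in differentiated HepaRG cells after 48 h chemical exposure; 8 concentrations, top 100 uM, half-log steps, 0.5% DMSO. Bidirectional curve fit relative to DMSO baseline.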

Read-out in test [18]: NAD(P)H dehydrogenase [quinone] 1 (NQO1), NQO1 (gene 1728)
Briefly: LTEA_HepaRG_NQO1: Life Technologies and Expression Analysis (LTEA) Assay for NAD(P)H dehydrogenase [quinone] 1 (NQO1) using HepaRG (AID 2283526). The method in brief: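 In this assay, gene expression is read by qRT-PCR after 48 h exposure of HepaRG cells to eight concentrations (max 100 uM, half-log) in 0.5% DMSO. Each chemical runs in duplicate, and activity is scored relative to vehicle.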

Read-out in test [19]: Nuclear factor NF-kappa-B p105 subunit (Homo sapiens) (UniProt P19838)
Briefly: LTEA_HepaRG_NFKB1: Life Technologies and Expression Analysis (LTEA) Assay for Nuclear Factor Kappa B Subunit 1 (NFKB1) using HepaRG (AID 2283521).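 Further: differentiated human HepaRG liver cells in serum-free induction medium.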 The method in brief: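 NFKB1 transcript was measured by TaqMan qRT-PCR on Fluidigm arrays, normalised to three housekeeping genes and fitted in both directions against 0.5% DMSO. HepaRG cells were dosed in duplicate for 48 h in serum-free induction medium, eight half-log steps from 100 uM.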

Active and inactive are the calls of the source. How the source made its calls: active means hit-call score of the fitted dose curve at least 0.9, where 1 is the maximum; inactive means score below 0.9.

Cellular tumor antigen p53 (Homo sapiens), sequence (P04637 whole entry, looked up): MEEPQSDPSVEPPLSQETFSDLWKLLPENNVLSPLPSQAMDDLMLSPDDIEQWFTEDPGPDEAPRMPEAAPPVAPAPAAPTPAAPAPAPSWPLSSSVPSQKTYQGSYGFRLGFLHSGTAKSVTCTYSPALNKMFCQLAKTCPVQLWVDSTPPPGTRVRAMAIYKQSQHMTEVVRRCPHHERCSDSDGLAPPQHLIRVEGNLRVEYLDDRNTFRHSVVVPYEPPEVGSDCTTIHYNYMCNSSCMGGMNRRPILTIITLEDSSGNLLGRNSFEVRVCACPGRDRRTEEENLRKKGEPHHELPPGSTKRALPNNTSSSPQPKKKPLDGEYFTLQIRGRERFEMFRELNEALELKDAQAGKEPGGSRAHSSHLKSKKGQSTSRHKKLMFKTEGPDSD
Signal transducer and activator of transcription 3 (Homo sapiens), sequence (P40763 whole entry, looked up): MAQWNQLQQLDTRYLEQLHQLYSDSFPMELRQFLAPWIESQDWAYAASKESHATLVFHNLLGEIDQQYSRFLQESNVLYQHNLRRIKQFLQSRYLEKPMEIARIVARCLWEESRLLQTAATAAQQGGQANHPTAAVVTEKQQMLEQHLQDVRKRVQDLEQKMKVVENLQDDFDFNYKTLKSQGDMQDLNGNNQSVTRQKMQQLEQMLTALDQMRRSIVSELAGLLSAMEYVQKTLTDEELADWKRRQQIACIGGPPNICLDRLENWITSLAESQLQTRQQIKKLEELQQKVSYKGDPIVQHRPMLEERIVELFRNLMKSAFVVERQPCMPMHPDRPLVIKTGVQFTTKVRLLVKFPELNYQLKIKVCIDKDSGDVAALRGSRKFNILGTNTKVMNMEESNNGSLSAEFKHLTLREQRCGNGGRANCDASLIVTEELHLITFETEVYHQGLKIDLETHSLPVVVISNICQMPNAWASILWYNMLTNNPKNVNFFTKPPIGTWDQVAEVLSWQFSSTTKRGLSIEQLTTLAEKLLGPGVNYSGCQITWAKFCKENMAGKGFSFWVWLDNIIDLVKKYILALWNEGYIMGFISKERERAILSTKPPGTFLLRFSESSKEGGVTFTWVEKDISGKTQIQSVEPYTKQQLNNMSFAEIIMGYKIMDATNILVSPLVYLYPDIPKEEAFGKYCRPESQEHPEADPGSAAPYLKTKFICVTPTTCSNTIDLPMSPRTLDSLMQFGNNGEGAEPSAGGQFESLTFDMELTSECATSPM
Nuclear factor erythroid 2-related factor 2 (Homo sapiens), sequence (Q16236 whole entry, looked up): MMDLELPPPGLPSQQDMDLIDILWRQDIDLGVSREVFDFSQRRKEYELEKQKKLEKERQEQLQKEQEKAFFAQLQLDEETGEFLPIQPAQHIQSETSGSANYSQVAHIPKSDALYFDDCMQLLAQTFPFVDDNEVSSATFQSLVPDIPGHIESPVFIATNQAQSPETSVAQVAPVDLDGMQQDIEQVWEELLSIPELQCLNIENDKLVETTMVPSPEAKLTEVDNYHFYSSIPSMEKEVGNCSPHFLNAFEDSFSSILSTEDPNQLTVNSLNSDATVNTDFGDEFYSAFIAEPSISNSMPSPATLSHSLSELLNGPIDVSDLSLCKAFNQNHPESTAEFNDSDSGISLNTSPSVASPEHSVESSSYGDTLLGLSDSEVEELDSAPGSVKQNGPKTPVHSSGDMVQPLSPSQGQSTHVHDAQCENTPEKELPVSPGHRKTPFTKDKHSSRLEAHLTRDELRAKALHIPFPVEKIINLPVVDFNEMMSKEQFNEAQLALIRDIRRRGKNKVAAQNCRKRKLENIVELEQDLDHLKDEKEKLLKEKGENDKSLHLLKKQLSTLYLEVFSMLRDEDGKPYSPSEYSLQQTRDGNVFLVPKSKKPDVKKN
Nuclear factor NF-kappa-B p105 subunit (Homo sapiens), sequence (P19838 whole entry, looked up): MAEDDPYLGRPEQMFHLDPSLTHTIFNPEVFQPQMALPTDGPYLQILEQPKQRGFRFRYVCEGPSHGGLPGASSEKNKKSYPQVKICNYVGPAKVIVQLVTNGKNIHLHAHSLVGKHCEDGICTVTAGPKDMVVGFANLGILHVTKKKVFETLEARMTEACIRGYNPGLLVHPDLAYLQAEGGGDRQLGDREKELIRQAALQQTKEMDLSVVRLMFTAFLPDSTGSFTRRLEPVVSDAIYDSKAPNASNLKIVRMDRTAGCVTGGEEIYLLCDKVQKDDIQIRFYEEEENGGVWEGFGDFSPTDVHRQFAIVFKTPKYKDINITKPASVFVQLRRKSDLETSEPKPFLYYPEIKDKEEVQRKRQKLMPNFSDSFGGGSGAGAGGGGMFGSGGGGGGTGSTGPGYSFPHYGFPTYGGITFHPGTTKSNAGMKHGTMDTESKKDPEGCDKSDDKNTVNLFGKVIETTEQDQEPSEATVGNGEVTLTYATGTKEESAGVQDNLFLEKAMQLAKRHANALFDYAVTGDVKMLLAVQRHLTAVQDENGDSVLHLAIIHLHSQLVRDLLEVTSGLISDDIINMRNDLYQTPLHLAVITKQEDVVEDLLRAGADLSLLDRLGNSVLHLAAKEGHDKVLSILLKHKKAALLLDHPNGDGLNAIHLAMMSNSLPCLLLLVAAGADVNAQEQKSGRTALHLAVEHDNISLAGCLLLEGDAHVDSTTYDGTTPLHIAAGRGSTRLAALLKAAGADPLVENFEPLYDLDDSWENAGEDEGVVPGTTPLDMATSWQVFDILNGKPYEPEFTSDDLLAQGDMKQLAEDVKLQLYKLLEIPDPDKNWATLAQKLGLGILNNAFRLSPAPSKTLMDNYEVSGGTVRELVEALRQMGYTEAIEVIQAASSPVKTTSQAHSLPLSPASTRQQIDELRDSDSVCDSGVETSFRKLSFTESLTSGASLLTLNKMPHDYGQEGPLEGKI

In general, AC50 refers to the concentration giving half of the maximal activity seen. With `CCCOC(=O)c1cc(O)c(O)c(O)c1`, the compound was called inactive in test [1], in [2], in [3], in test [4], in test [5] and in [6]. For the same compound, the compound was classed as inactive in test [7], in [8], in test [9], in test [10], in test [11] and in [12]. Besides, the compound was classed as inactive in [13], in [14], in [15] and in test [17]. The AC50 in test [16] was 1.73 µM (active).

Turning to `CCCCOC(=O)c1ccc(O)cc1`, the result in [1], in [2], in test [3], in test [4], in test [18] and in test [5] was inactive. The compound was classed as inactive in test [6], in test [7], in [8], in test [9], in test [10] and in [11]. The result in [12], in test [13], in test [14], in [15], in [16] and in test [17] was inactive.

For the compound `CC(C)(O)c1ccc(CNC(=O)c2cccnc2Oc2ccc3nonc3c2)cc1`, the call in test [1], in [19], in test [2], in [3], in test [4] and in [5] was inactive. The compound was called inactive in [6], in test [8], in [9], in [10], in test [11] and in test [12]. For the same compound, the compound was classed as inactive in test [13], in test [15] and in test [17]. For the same compound, the results for the AC50 in test [14] and in test [16] were 60.8 µM (active) and 9.41 µM (active), respectively.

Take `Cc1ccc(C(C)C)cc1`: the call in test [1], in test [2], in [3], in test [4], in [5] and in test [6] was inactive. For the same compound, the result in test [7], in test [8], in test [9], in test [10], in [11] and in [12] was inactive. The outcome in [13], in test [14], in [15], in test [16] and in test [17] was inactive.
